Measured values published in PubChem BioAssay AID485276 (Southern Research Specialized Biocontainment Screening …, 2010).
Results with a measured potency or affinity are listed apart. Values without a mark were called inactive. How the calls were made is not given here.

Experiment: antiviral efficacy against SV40, host toxicity – BSC cells, set 3, confirmation (AID 485276)
Conditions: series mostly up to 200 µM; CPE inhibition: at the top concentration

Row | SMILES | CPE inhibition [%]
1 | CC(C)(c1ccccc1)n1nnc(-c2ccccc2)n1 | 0
2 | Oc1ccc(Oc2ccc(O)cc2)cc1 | 0
3 | Oc1ccc(C2(c3ccc(O)cc3)CC2)cc1 | 37.4
4 | Oc1ccc(Cl)cc1Cc1cc(Cl)ccc1O | 0
5 | CC(C)(c1ccc(O)cc1)c1ccc(Cl)cc1 | 0
6 | Oc1c(Cl)cc(Cl)cc1Sc1cc(Cl)cc(Cl)c1O | 0
